From PubChem BioAssay (EPA / NIEHS)
Records with an inconclusive call do not appear. Calls of active or inactive are those of the source. Rule for the calls: active = hit-call score of the fitted dose curve at least 0.9, where 1 is the maximum; inconclusive = response in the unintended direction; inactive = score below 0.9.

Tests used:
[1] = target: Cellular tumor antigen p53 (Homo sapiens) (UniProt P04637); test: TOX21_p53_BLA_p3_ratio: Tox21 HCT-116 p53 Agonism Beta-lactamase Assay, Ratio, Phase 3 (AID 2283596)
Cellular tumor antigen p53 (Homo sapiens), sequence (P04637 whole entry, looked up): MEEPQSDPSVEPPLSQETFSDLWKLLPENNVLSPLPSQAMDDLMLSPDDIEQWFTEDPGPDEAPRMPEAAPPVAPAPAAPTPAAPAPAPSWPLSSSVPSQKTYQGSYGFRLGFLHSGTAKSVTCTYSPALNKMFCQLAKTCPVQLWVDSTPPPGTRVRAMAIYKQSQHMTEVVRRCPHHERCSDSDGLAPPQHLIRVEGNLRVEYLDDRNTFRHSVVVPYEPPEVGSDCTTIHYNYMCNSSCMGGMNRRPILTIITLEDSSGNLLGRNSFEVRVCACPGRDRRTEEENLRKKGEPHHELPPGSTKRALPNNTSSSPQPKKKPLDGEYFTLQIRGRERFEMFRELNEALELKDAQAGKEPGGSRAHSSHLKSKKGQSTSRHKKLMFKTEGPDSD
Outline: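 HCT116 p53-bla cells (4000/well) given compound in DMSO (217-fold dilution) after 5 h, incubated 16 h at 37C. CCF4-AM substrate 2 h at room temperature; 460/530 nm emission ratio, gain fitted against DMSO.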

[2] = TOX21_p53_BLA_p4_viability: Viability Assessment in the Tox21 HCT-116 p53 Agonism Beta-lactamase Assay, Phase 4 (AID 2283597);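 note: hits lower the luminescence signal meaning cytotoxicity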
Outline: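 HCT-116 p53-bla cells, 4000/well, dosed after 5 h attachment and incubated 16 h at 37 °C, 5% CO2. Viability from CellTiter-Glo ATP luminescence after 30 min at room temperature, taken after the beta-lactamase read; loss of signal indicates cytotoxicity.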

[3] = target: Cellular tumor antigen p53 (Homo sapiens) (UniProt P04637); test: TOX21_p53_BLA_p5_ratio: Tox21 HCT-116 p53 Agonism Beta-lactamase Assay, Ratio, Phase 5 (AID 2283599)
Outline: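 Beta-lactamase reporter ratio (blue 460 nm over green 530 nm, 405 nm excitation) after 2 h CCF4-AM loading, in HCT-116 cells exposed 16 h at 37 C to compounds pinned at 217-fold dilution. Increases relative to DMSO baseline scored.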

[4] = TOX21_p53_BLA_p5_viability: Viability Assessment in the Tox21 HCT-116 p53 Agonism Beta-lactamase Assay, Phase 5 (AID 2283600)
Outline: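 HCT-116 p53 beta-lactamase reporter cells, 4000/well, were exposed to compound (pin transfer, 217-fold dilution) for 16 hours at 37C. Cellular ATP was read by CellTiter-Glo luminescence after 30 min at room temperature.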

[5] = target: Cellular tumor antigen p53 (Homo sapiens) (UniProt P04637); test: TOX21_p53_BLA_p4_ratio: Tox21 HCT-116 p53 Agonism Beta-lactamase Assay, Ratio, Phase 4 (AID 2283601)
Outline: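 Signal is the blue/green (460nm/530nm) ratio of cleaved versus uncleaved CCF4-AM substrate, read after 2 h substrate loading. Cells were HCT116 carrying the p53-responsive beta-lactamase reporter, dosed 16 h at 37C, 5% CO2; CellTiter-Glo measured in parallel.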

[6] = Tanguay_ZF_120hpf_YSE_legacy: (Legacy) Oregon State University Tanguay Lab 120 Hour Post-fertilization zebrafish Assay for Yolk Sac Edema (AID 2283634);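 for AC50: actives raise the incidence of yolk sac edema above the DMSO baseline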
Outline: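 Dechorionated Tropical 5D wild-type zebrafish embryos were exposed statically, one per well, from 6 to 120 hpf at 28C in 0.64% DMSO. Yolk sac edema was scored present/absent by brightfield at 120 hpf, and dead embryos were excluded.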

[7] = Tanguay_ZF_120hpf_EYE_legacy: (Legacy) Oregon State University Tanguay Lab 120 Hour Post-fertilization zebrafish Assay for Eye Malformation (AID 2283636)
Outline: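 Read-out is binary presence or absence of eye malformation, scored by brightfield microscopy at 120 hpf. Single larvae were exposed from 6 hpf in embryo medium containing 0.64% DMSO, with DMSO as baseline.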

[8] = Tanguay_ZF_120hpf_AXIS_legacy: (Legacy) Oregon State University Tanguay Lab 120 Hour Post-fertilization zebrafish Assay for Body Axis Malformation (AID 2283635);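 for AC50: potency for an increased fraction of larvae scored with body axis malformation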
Outline: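 Dechorionated wild-type Tropical 5D zebrafish embryos, one per well, statically exposed from 6 hpf to 120 hpf at 28C in 0.64% DMSO final. Body axis malformation scored present/absent by brightfield microscopy at 120 hpf; dead embryos excluded.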

[9] = Tanguay_ZF_120hpf_MORT_legacy: (Legacy) Oregon State University Tanguay Lab 120 Hour Post-fertilization zebrafish Assay for Mortality (AID 2283633);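 for AC50: fitted as increase in binary mortality versus DMSO negative control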
Outline: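 Dechorionated Tropical 5D wild-type zebrafish embryos, one per well from 6 hpf, static exposure in 0.64% DMSO at 28C until 120 hpf. Mortality scored as binary by brightfield microscopy at 24 and 120 hpf.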

[10] = Tanguay_ZF_120hpf_SNOU_legacy: (Legacy) Oregon State University Tanguay Lab 120 Hour Post-fertilization zebrafish Assay for Snout Malformation (AID 2283637)
Outline: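 Snout malformation read as a yes/no call on brightfield images of 120 hpf larvae (Tropical 5D strain). Static exposure began at 6 hpf on dechorionated embryos in 0.64% DMSO, with gain of signal analysed versus DMSO controls.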

Measured: AC50

CC1(C)NC(=O)N(c2ccc([N+](=O)[O-])c(C(F)(F)F)c2)C1=O
not listed: [8] | [9] | [10]
inactive: all other assays above

CC(C)(O)c1ccc(CNC(=O)c2cccnc2Oc2ccc3nonc3c2)cc1
inactive: [1] | [3] | [5] | [6] | [8] | [7]

O=C1O[C@H]([C@@H](O)CO)C(O)=C1O
not listed: [6] | [9] | [10]
inactive: all other assays above

Cc1occc1C(=O)Nc1ccc(C(=O)N2CCC(F)(F)/C(=C\C(=O)N3CCC(N4CCCCC4)CC3)c3ccccc32)cc1
inactive: [1] | [3] | [4] | [6] | [8] | [7]

CC1=CC(=O)/C(=C(/C)O)C(=O)O1
not listed: [2] | [7] | [10]
inactive: all other assays above

c1ccc2ccccc2c1
not listed: [2] | [6] | [7]
inactive: all other assays above

Cc1cc2c(cc1C(F)(F)F)N(C(=O)Nc1ccc(Oc3cccnc3C)nc1)CC2
not listed: [3] | [9] | [10]
inactive: all other assays above

O=C(O)c1ccccc1-n1cc(C(=O)O)c(=O)c2cc(Nc3c(F)cc(F)cc3Cl)c(Cl)cc21
inactive: [5] | [6] | [7]

CCCCCCCCCCCCO
not listed: [2] | [10]
inactive: all other assays above

CCCCCCCCCCCO
not listed: [5] | [9] | [10]
inactive: all other assays above

COCC(C)OCC(C)OCC(C)O (centres undefined)
inactive: [9] | [6] | [8] | [7]

Clc1cc(Cl)c2c(c1)N=C1CCCCCN1C2
active: [6] 21.5 µM | [8] 7.43 µM
not listed: [4] | [10]
inactive: all other assays above

O=C=NCCCCCCN=C=O
not listed: [2] | [7]
inactive: all other assays above

CCCCCCCC[Si](OCC)(OCC)OCC
inactive: [1] | [3] | [5] | [8]

CN1C(=O)CC[C@H]1c1cccnc1
inactive: [1] | [4] | [5] | [6] | [8] | [7]

CCOC(=O)O[C@H](C)OC(=O)c1ccc2c(c1)cc(C(=O)NC1CCN(C(C)C)CC1)n2Cc1cc(-c2ccc(Cl)s2)on1
active: [1] 81.9 µM | [2] 13.5 µM | [3] 80.9 µM | [4] 72.9 µM | [9] 23.7 µM | [10] 54.1 µM
inactive: [6] | [8] | [7]

Oc1ccc2ccccc2c1
active: [6] 36.9 µM | [8] 55.2 µM | [7] 61.7 µM
not listed: [2] | [10]
inactive: all other assays above

O=c1[nH]sc2ccccc12
not listed: [8] | [9]
inactive: all other assays above

c1ccc(C[n+]2cccc3ccccc32)cc1
not listed: [2] | [9] | [10]
inactive: all other assays above

C[C@]12CC[C@@H]3c4ccc(O)cc4CC[C@H]3[C@@H]1CCC2=O
inactive: [6] | [8] | [7]

CCCCCCCCN(C)CCCCCCCC
not listed: [3] | [4]
inactive: all other assays above

OC12N=C(c3ccccc3)SC1Cc1cc(Cl)ccc12 (centres undefined)
active: [2] 66.6 µM | [5] 86.6 µM | [6] 47.3 µM | [8] 50 µM | [7] 11.1 µM | [10] 15.1 µM
inactive: [3] | [9]

O=C(O)Cn1c(=O)n(Cc2ccc(Br)cc2F)c(=O)c2ccc(Cl)cc21
not listed: [1] | [10]
inactive: all other assays above
